Test results reported in PubChem BioAssay (NCI).
“And” between values parts separate entries of the source, which are not always exact repeats. Identical values can stand only once. Compounds without any hit were thinned out: in the full panel of roughly 83,000, 20% have a hit.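 Activity criterion: percent growth below 10, measured after cells in 96-well plates were exposed to a single compound concentration for 48 hours.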 A number with no mark means an inactive call. The source made the active and inactive calls.

Tested on: MDA-MB-468 breast
Test: NCI-60 one-dose screen, 48 h (100 = growth as untreated, 0 = no growth, -100 = all killed)
Settings: 10 µM unless noted

Q: How did the growth turn out when O=C(Nc1ccc2c(ccn2Cc2ccccn2)c1)c1cnccn1 was run?
A: 103%

Q: Which growth does the source give for O=C1/C(=C\c2cn(C(=O)c3ccc(Cl)cc3)c3ccccc23)c2ccccc2N1C(=O)c1ccc(Cl)cc1 here?
A: 51.7%

Q: Which growth does the source give for C=CCNc1nc(O)c(/C=C2\C=Nc3ncccc32)s1 here?
A: 1.02% (active)

Q: With CN1CCN=C1c1ccc(NC(=O)c2ccc(C(=O)Nc3ccc(C4=NCCN4C)cc3)cc2)cc1 as the compound, how does the growth read?
A: 81.2%

Q: O=C(N/N=C/c1ccccc1)C(Oc1ccccc1)c1ccccc1 (stereo not given) was tested. Which growth did it give?
A: 80.2%

Q: How did the growth turn out when Cc1ccc(-c2nn(-c3ccccc3)cc2C=C2C(=O)ON=C2C(C)C)cc1 was run?
A: 94%

Q: For O=C(Nc1cccnc1Nc1ccccc1)c1cn(Cc2cccc(Oc3ccccc3)c2)nn1, which growth is on record?
A: 69.9%

Q: How did the growth turn out when O=C(CI)NCCNc1cccc2c(S(=O)(=O)O)cccc12 was run?
A: 100%

Q: Which growth does the source give for O=C1COCCN1c1ccc(NCc2cn(Cc3ccccc3)c3ccccc23)cc1 here?
A: -76% (active)

Q: For CC(=O)CC(c1ccc([N+](=O)[O-])cc1)c1c(O)c2ccccc2oc1=O (stereo not given), which growth is on record?
A: 104%

Q: COc1ccc2c(c1)/C(=C1/S/C(=N/c3nnc(C)s3)NC1=O)C(=O)N2Cc1ccc(Br)cc1 was tested. Which growth did it give?
A: 25.8%

Q: CCCCCCCC/C=C/CCCCCCCC1=NCC[N+]1(CCO)CCO was tested. Which growth did it give?
A: 23%

Q: For COc1cc2cc(Oc3ccc(NC(=O)c4cc(C(F)(F)F)cc(C(F)(F)F)c4)cc3)c(C)nc2cc1OCCN1CCOCC1, which growth is on record?
A: 66.9%

Q: For Nc1nc2c(ncn2[C@@H]2O[C@H](CS)[C@@H](O)[C@H]2O)c(=O)[nH]1, which growth is on record?
A: 97.8%

Q: CC/C=C\CCC/C=C1/C(=O)C=C[C@@H]1C/C=C\CCCC(=O)O was tested. Which growth did it give?
A: 76.1%

Q: How did the growth turn out when CCCC/C(=C\c1ccc(O)c(O)c1)C(=O)NC(Cc1ccccc1)C(=O)C(=O)NCCc1ccc(OC)cc1 (stereo not given) was run?
A: 93.2%

Q: For COc1ccccc1/C=N\NC(=S)Nc1ccc(F)cc1, which growth is on record?
A: 72.9%

Q: With OC1CCN(CCCOc2c3ccccc3nc3c2oc2ccccc23)CC1 as the compound, how does the growth read?
A: -16.4% (active)

Q: Which growth does the source give for C=C(C)C(=O)O[C@H]1C[C@@]2(C)OC(=CC2=O)/C(CO)=C\[C@H]2OC(=O)C(=C)[C@H]12 here?
A: -34% (active)

Q: Which growth does the source give for CC1(C)CNC(=O)N1 here?
A: 98.2%

Q: How did the growth turn out when CCOC(=O)CSc1nc2ccccc2c(=O)n1Cc1ccc(S(N)(=O)=O)cc1 was run?
A: 105%

Q: Which growth does the source give for CC(C)(C)CC(C)(C)n1nnnc1C(Nc1ccccc1)c1cc2cccc3ccc4cccc1c4c32 (stereo not given) here?
A: 86.5%

Q: How did the growth turn out when CCCC(CCC)NCC(O)c1cc(-c2ccc(C(F)(F)F)cc2)nc(C(F)(F)F)c1 (stereo not given) was run?
A: -91.6% (active)

Q: For C=C(C)[C@@H]1CC[C@]2(COCCCNCCCN)CC[C@]3(C)[C@H](CC[C@@H]4[C@@]5(C)CC[C@H](O)C(C)(C)[C@@H]5CC[C@]43C)[C@@H]12, which growth is on record?
A: -81.6% (active)

Q: How did the growth turn out when COc1ccc(C2C=C(c3ccc(Cl)cc3)N=C3SC=CN32)cc1 (stereo not given) was run?
A: 120%

Q: With O=C(CCCCCCNC(=O)C(O)(O)C(F)(F)F)Nc1ccc(Br)cc1 as the compound, how does the growth read?
A: 8.56% (active)

Q: For O=C(/C=C/c1cccc(Cl)c1)c1ccccc1, which growth is on record?
A: 82.8% and 74.6%

Q: With O=C(NC(CSSCC(NC(=O)c1ccccc1)C(=O)O)C(=O)O)c1ccccc1 (stereo not given) as the compound, how does the growth read?
A: 111%

Q: For COc1cc(CNC(=O)Cc2ccccc2)ccc1OCc1cn(-c2ccc(F)cc2)nn1, which growth is on record?
A: 99.8%

Q: With Oc1ccc(Cl)cc1-c1cc(-c2ccccc2Cl)[nH]n1 as the compound, how does the growth read?
A: 3.92% (active)

Q: CCOC(=O)c1cc2cccc(OC)c2oc1=O was tested. Which growth did it give?
A: 108%

Q: Cc1ccc(NC(=O)Cc2ccc(/C=C/C(=O)c3ncc[nH]3)cc2)cc1 was tested. Which growth did it give?
A: -0.436% (active)

Q: How did the growth turn out when CC(=O)C1CCCCC1 was run?
A: 102%

Q: How did the growth turn out when COc1cccc(-c2nn(C(C)(C)C)cc2-c2ccnc(NCCCNS(=O)(=O)c3cccc4ccccc34)c2)c1 was run?
A: 110%

Q: How did the growth turn out when CN(C)C=Nc1cc(Cl)ccc1Cl was run?
A: 102%

Q: With O=C1OCC2=C1C(c1cccc(Cl)c1)c1cc3c(cc1N2CCO)CCC3 (stereo not given) as the compound, how does the growth read?
A: -9.35% (active)

Q: For CCCCC(=O)Nc1ncc(Cc2ccc(Cl)cc2)s1, which growth is on record?
A: 26.2%

Q: Cc1ccc(C(=O)N2C/C(=C/c3ccc(F)cc3)C(=O)/C(=C/c3ccc(F)cc3)C2)cc1 was tested. Which growth did it give?
A: 79.5%

Q: For C=C(C)[C@@H]1CC[C@]2(C(=O)OC)CC[C@]3(C)[C@H](CC[C@@H]4[C@@](C)(CC/C(N)=N/O)[C@H](C(=C)C)CC[C@]43C)[C@@H]12, which growth is on record?
A: 99.5%

Q: With COc1ccc(-c2c[nH]c(C(=O)O)c2-c2cc(OC)c3c(c2OC)OCO3)cc1 as the compound, how does the growth read?
A: 103%
